According to PubChem BioAssay (NCI):
Several values for one entry are separate records, joined by “and”; a condition that tells them apart may be missing. Identical values can stand only once. About 83,000 compounds went through this panel and 20% of them were active in at least one assay; those are over-represented in the sample as a whole.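 Step 1: grow cells in 96-well plates. Step 2: add test compound at a single concentration. Step 3: incubate 48 h. Step 4: record percent growth.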 Activity calls are given as the source filed them. How the source made its calls: active means growth percent below 10; inactive means the rest.

Legend:
Test in all cases: NCI-60 one-dose screen, 48 h (100 = growth as untreated, 0 = no growth, -100 = all killed)
Details in all cases: 10 µM unless noted
NCI-H23 lung = test system: NCI-H23 lung
NCI-H226 lung = test system: NCI-H226 lung
NCI-H322M lung = test system: NCI-H322M lung
HOP-62 NSCLC = test system: HOP-62 NSCLC
NCI-H460 lung = test system: NCI-H460 lung
HOP-92 NSCLC = test system: HOP-92 NSCLC
NCI-H522 lung = test system: NCI-H522 lung
A549/ATCC NSCLC = test system: A549/ATCC NSCLC
786-0 renal = test system: 786-0 renal
COLO 205 colon = test system: COLO 205 colon
DU-145 prostate = test system: DU-145 prostate
K-562 leukemia = test system: K-562 leukemia
MALME-3M melanoma = test system: MALME-3M melanoma
MDA-MB-231 breast = test system: MDA-MB-231 breast
RXF 393 renal = test system: RXF 393 renal
SF-268 CNS = test system: SF-268 CNS
SF-295 CNS = test system: SF-295 CNS
SF-539 CNS = test system: SF-539 CNS
UACC-257 melanoma = test system: UACC-257 melanoma
M14 melanoma = test system: M14 melanoma

Measured: growth

O=C1C=C(N2CC2)c2ccccc2C1=O
active: K-562 leukemia 9.26%
inactive: NCI-H23 lung 41.4% | NCI-H226 lung 92% | NCI-H322M lung 91.1% | HOP-62 NSCLC 76% | NCI-H460 lung 23.2% | HOP-92 NSCLC 119% | NCI-H522 lung 52.7% | A549/ATCC NSCLC 54.3% | 786-0 renal 104% | COLO 205 colon 94.3% | DU-145 prostate 12.1% | MALME-3M melanoma 106% | MDA-MB-231 breast 88.8% | RXF 393 renal 85.9% | SF-268 CNS 51.6% | SF-295 CNS 23.6% | SF-539 CNS 63.3% | UACC-257 melanoma 83.1% | M14 melanoma 63.6%

CC[C@H](C)[C@H](NC(=O)[C@H]1CCCCN1C)C(=O)N(C)[C@H](C[C@@H](OC(C)=O)c1nc(C(=O)NC23C4C5C2C2C3C4C52C(=O)OC)cs1)C(C)C (stereo not given in full)
inactive: NCI-H23 lung 18.6% | NCI-H226 lung 14.3% | NCI-H322M lung 48.3% | HOP-62 NSCLC 21.5% | NCI-H460 lung 12.6% | 786-0 renal 13.7% | MALME-3M melanoma 56.9% | MDA-MB-231 breast 20.3% | RXF 393 renal 34.2% | SF-268 CNS 24.9% | UACC-257 melanoma 46.4% | M14 melanoma 10.2%
active: HOP-92 NSCLC -1.14% | NCI-H522 lung -16.1% | A549/ATCC NSCLC 7.26% | COLO 205 colon -42.8% | DU-145 prostate -7.13% | K-562 leukemia 6.1% | SF-295 CNS 6.06% | SF-539 CNS -11.4%

COc1cc2c(c(OC)c1OC)-c1ccc(O)cc1[C@@H](NC(C)=O)CC2
inactive: NCI-H23 lung 37.7% and 13.8% | HOP-62 NSCLC 37.8% and 21.6% | HOP-92 NSCLC 16.7% | A549/ATCC NSCLC 14.9% | 786-0 renal 29.2% and 32.5% | MALME-3M melanoma 26.4% | RXF 393 renal 26.3% and 40.5% | SF-268 CNS 19.5% and 21% | UACC-257 melanoma 54.1% and 48.7% | M14 melanoma 11.5% and 16.8%
active: NCI-H460 lung 5.66% and 0.839% | COLO 205 colon -32.6% and -83.8% | DU-145 prostate -21.6% and -35.8% | K-562 leukemia 3.22% | MDA-MB-231 breast 9.66% and -7.09% | SF-295 CNS -13.7% and -23.2% | SF-539 CNS 2.98% and -2.84%
42.7% (inactive) and 1.84% (active): NCI-H322M lung
5.36% (active) and 46.3% (inactive): NCI-H226 lung
17% (inactive) and -32.6% (active): NCI-H522 lung

C[C@]12CCc3sc(Nc4ccc(OC(F)(F)F)cc4)nc3C1=CC[C@@H]1[C@@H]2CC[C@]2(C)C(=O)CC[C@@H]12
inactive: NCI-H23 lung 75.5% | NCI-H226 lung 74.9% | NCI-H322M lung 77.3% | HOP-62 NSCLC 80% | NCI-H460 lung 53.3% | HOP-92 NSCLC 75% | NCI-H522 lung 89.1% | A549/ATCC NSCLC 67% | 786-0 renal 30.5% | COLO 205 colon 67.9% | DU-145 prostate 66.1% | MALME-3M melanoma 76.8% | MDA-MB-231 breast 73.5% | SF-268 CNS 68.6% | UACC-257 melanoma 84% | M14 melanoma 83.9%
active: K-562 leukemia 8.2% | RXF 393 renal -32.2% | SF-295 CNS -2.71% | SF-539 CNS -5.4%

COc1cc(C=C2C(=O)NC(=O)NC2=O)ccc1O
inactive: NCI-H23 lung 98.1% | NCI-H226 lung 96.1% | NCI-H322M lung 117% | HOP-62 NSCLC 100% | NCI-H460 lung 108% | HOP-92 NSCLC 113% | NCI-H522 lung 96.9% | A549/ATCC NSCLC 102% | 786-0 renal 99.7% | COLO 205 colon 109% | DU-145 prostate 124% | K-562 leukemia 109% | MALME-3M melanoma 136% | MDA-MB-231 breast 96.5% | RXF 393 renal 84.4% | SF-268 CNS 106% | SF-295 CNS 101% | SF-539 CNS 101% | UACC-257 melanoma 87.6% | M14 melanoma 101%

CCOC(=O)C1C(C=C(C)C)C1(C)C (stereo not given)
inactive: NCI-H23 lung 101% | NCI-H226 lung 107% | NCI-H322M lung 140% | HOP-62 NSCLC 98.7% | NCI-H460 lung 103% | HOP-92 NSCLC 84.6% | NCI-H522 lung 97.5% | A549/ATCC NSCLC 98.9% | 786-0 renal 105% | COLO 205 colon 109% | DU-145 prostate 108% | K-562 leukemia 155% | MALME-3M melanoma 140% | MDA-MB-231 breast 106% | RXF 393 renal 114% | SF-268 CNS 101% | SF-295 CNS 101% | SF-539 CNS 93.5% | UACC-257 melanoma 106% | M14 melanoma 106%

CN(C)[C@@H]1C(=O)C(C(N)=O)=C(O)[C@@]2(O)C(=O)C3=C(O)c4c(O)ccc(Cl)c4[C@@](C)(O)[C@H]3C[C@@H]12
inactive: NCI-H23 lung 99.6% and 88.6% | NCI-H226 lung 93.3% and 95.3% | NCI-H322M lung 84.8% and 105% | HOP-62 NSCLC 90.3% | NCI-H460 lung 88.9% and 101% | HOP-92 NSCLC 75.7% and 11.8% | NCI-H522 lung 79.4% and 32.7% | A549/ATCC NSCLC 97% | 786-0 renal 91.3% and 71.2% | COLO 205 colon 92.8% and 97.8% | DU-145 prostate 103% | K-562 leukemia 109% and 93.8% | MALME-3M melanoma 79.3% and 80.7% | MDA-MB-231 breast 103% and 98% | RXF 393 renal 96.1% and 94.3% | SF-268 CNS 94.8% and 98.9% | SF-295 CNS 90.1% and 103% | SF-539 CNS 93.3% and 92.1% | UACC-257 melanoma 108% and 106% | M14 melanoma 79.8% and 92.6%
